From ChEMBL document CHEMBL4513216, “Probing the Open Global Health Chemical Diversity Library for Multistage-Active Starting Points for Next-Generation Antimalarials” (ACS Infect Dis, 2020)
About 8,600 (12%) of roughly 69,000 compounds showed an effect of 50% or more. The sample holds strong results, similar compounds and a random draw of the others, so the mix is not that of the screen.

Tested on: Plasmodium berghei
Test: Screen against P. berghei liver stage (PbLuc), transformed with Luciferase, at 10uM
Assay type: functional, HepG2
Details: tested at 10 uM

SMILES	INHIBITION
Cc1cnn(CC2CCCN2Cc2cc(=O)n3ccccc3n2)c1 (stereo unspecified)	28.3%
O=c1[nH]c2nc(N3CCCCCC3)ncc2c(=O)n1-c1cccc(F)c1	21.7%
CN(C)CCN1CCO[C@H]2CN(Cc3cnn(C)c3)C[C@H]21	-57.1%
CCN1CCCc2cc(CN3CCc4nc(C)[nH]c(=O)c4C3)ccc21	15.1%
CC1CCN(c2nc3cn(C4CCS(=O)(=O)C4)c(=O)c-3c[nH]2)CC1 (stereo unspecified)	-16.3%
CCN(CC)C(=O)CSc1sc2c(O)cc(=O)[nH]c2c1C(N)=O	4.07%
Cc1nnc(C(C)N2CCN(Cc3ccc(C(F)(F)F)cc3)CC2)o1 (stereo unspecified)	-43.5%
CC(C)SCc1cccc(NC2CCN(C)C2=O)c1 (stereo unspecified)	-13.9%
COc1ccc2nc(C)c(C(=O)NCCN3CCS(=O)(=O)CC3)cc2c1	46.9%
Cc1ccc(N2C[C@H](O)[C@@H](N3CCN(c4ccccn4)CC3)C2)nn1	6.29%
OC(COCc1ccccc1)CSc1nnc(C2CC2)n1C1CC1 (stereo unspecified)	52.8%
O=C(CSc1ncccn1)N1C[C@@H]2CC[C@H]1CN(Cc1ccncc1)C2	21.6%
Cc1ccc(NC(=O)c2ccc(=O)n(CC(=O)Nc3nccs3)n2)cc1	42.7%
CCS(=O)(=O)N1C[C@H]2CN(c3cnn(C)c3)C(=O)[C@H]2C1	60%
CN(C)C(=O)CCS(=O)(=O)Cc1cc(Cl)c2c(c1)OCCO2	54.4%
CCc1ncc(-c2nccn2-c2cccc(CC(=O)O)c2)cn1	16.3%
Cc1cc(NCCn2cccn2)n2ncnc2n1	-38.8%
Cc1ccc(Cl)cc1N1CCC(CNC(=O)CCn2ccnc2)C1 (stereo unspecified)	31.8%
Cn1cnnc1SCc1cc2c(cc1Br)OCO2	49%
COc1cc(C(C)NCc2scnc2C)ccc1SC(F)F (stereo unspecified)	75.6%
COc1cccc(CC2(C(=O)O)CCN(c3nccs3)CC2)c1	22.3%
CCC(C)(C)CC(=O)NC(C)C(=O)Nc1ccc(-n2cncn2)cc1 (stereo unspecified)	26%
COc1c(C2CCCN2Cc2nc(C)c(C)o2)c(C)nn1C (stereo unspecified)	11.2%
Cc1cccc2sc(NC(=O)CN3CCCC4(CC3)CNC(=O)O4)nc12 (stereo unspecified)	38.7%
CO[C@H]1CN(C(=O)OC(C)(C)C)CC1NCc1cccn1C (stereo partly specified)	54.5%
CCOCC(=O)NCC1(NC(C)c2ccccc2)CCOCC1 (stereo unspecified)	42%

SMILES	INHIBITION
NC(=O)c1ccc(N2CCCCC2)c(NC(=O)c2cc(Br)ccc2F)c1	86.8%
CN(C)C(=O)CNC(=O)c1cc2c(s1)CCN2S(C)(=O)=O	26.3%
Cc1cc(CN(Cc2cccs2)CC2CCCO2)on1 (stereo unspecified)	19.4%
O=C(c1cnc(O)cn1)N1CCCC1c1nc2cc(F)ccc2[nH]1 (stereo unspecified)	17.5%
Cc1ccc2c(c1)C(=O)NCC1(CCN(C(=O)c3sccc3C)CC1)O2	41.2%
CC(C)c1ncc2c(n1)CN(Cc1nc(-c3cccs3)no1)CC2	65.1%
COc1ccc(-c2nc(C)cc(SCC(N)=O)n2)cc1	85.5%
c1ccc(CN2CCC3(CC2)CC(Oc2cccnc2)C3)nc1	31.2%
Cc1noc([C@H]2C[C@@H]3CCN(CC4CC4)C[C@H]3O2)n1	-5.29%
Cc1ccc2c(ccn2CC(=O)NC[C@@H]2CCCN3CCCC[C@H]23)c1	47.4%
O=C(CCc1nc2cc(Br)cnc2[nH]1)NCCN1CCOCC1	-7.28%
CCOCCN1CCN(CCc2ccc3c(c2)CCO3)CC1	67.6%
Cc1ccc(CC2COCCN(S(C)(=O)=O)C2)nc1 (stereo unspecified)	-24.4%
CCC(=O)Nc1ccc2c(c1)C1(CCOCC1)CN2CCOC	55.7%
COCc1nc(C(=O)NS(=O)(=O)c2ccc(OC)c(C)c2)cs1	52.6%
CN1CCc2onc(CNc3ncccn3)c2C1	19.5%
CCN1CC[C@@]2(C(=O)Nc3ccccc3)CCN(S(C)(=O)=O)CC[C@@H]12	35.8%
COc1nc2cc(C)ccc2cc1CN(C)Cc1n[nH]c2c1CCCC2	28.15%
CCN1C[C@H]2[C@@H](C1)N(S(=O)(=O)c1cccnc1)CC[C@H]2OC	59.1%
Cn1ncc2c(N3CCC(F)(F)CC3)nc(-c3ccncc3)nc21	31%
O=C(c1ccc(Br)cc1F)N1CCc2ccncc21	-4.91%
Cc1ncnc2c1CCN(C(=O)c1ccncc1)CC2	19.5%
O=c1cc(CN2C[C@@H]3CC[C@H]2CN(Cc2ccccc2)C3)[nH]c(=O)[nH]1	34%
Fc1ccc(CN2CCCN(Cc3cscn3)CC2)cc1	-12.5%
Cc1nn(C)c(Cl)c1C(=O)NCC1(C(N)=O)CCOCC1	27.5%
CCCc1noc(CN2CCCCC2Cn2cncn2)n1 (stereo unspecified)	27.2%

SMILES	INHIBITION
CNC(=O)C(C)(C)N1CCC[C@H]1C(=O)NCC(C)C	27.2%
CCN(Cc1cc(Cl)ccc1OC)Cc1nccn1C	15.3%
CC(=O)N(Cc1ncc(C(C)C)o1)C1CCN(Cc2cc(C)on2)C1 (stereo unspecified)	2.7%
CC(C)C(=O)NC1CC2(CCN(CC(=O)N(C)C)CC2)c2ccccc21 (stereo unspecified)	60.2%
Cc1ccc(CCNC(=O)Cn2nc(C)n(Cc3ccccc3)c2=O)o1	13.6%
CCC(CC)NC(=O)c1cccnc1N1CCCC1c1ccccn1 (stereo unspecified)	25.3%
O=S(=O)(N1CCOCC1)N1CCCC1Cn1cccn1 (stereo unspecified)	-5.71%
Cc1nc(CCNc2nc(N(C)C)nc3c2CCCC3)cc(=O)[nH]1	24.7%
CCCC1CCCN(Cc2csc(-c3ncccn3)n2)CC1 (stereo unspecified)	91.7%
O=C(c1ccc(F)c(F)c1)N1CCN2CCCC2C1 (stereo unspecified)	9.52%
Cc1cc(CN2CCCC(Cn3cncn3)C2)no1 (stereo unspecified)	3.73%
Cc1cc(C(F)(F)F)nn1CC(C)C(=O)Nc1cccnc1 (stereo unspecified)	15.1%
Cc1nn(C)c2cnn(CC(=O)NCc3cccs3)c12	8.49%
CCOc1cc(NC(=O)N2CCC3(CCOCC3)C2)ccc1C	-38.1%
COc1ccc(NC(=O)CSC(F)(F)F)cn1	66.7%
CC1CCC(O)(CSc2nnnn2C)CC1 (stereo unspecified)	4.52%
CC(CNCc1ccc(Br)cc1)Oc1ccccn1 (stereo unspecified)	13%
COCC(=O)N1CCC(c2cc3nc(C)cc(C(F)(F)F)n3n2)CC1	20.15%
Cc1cc(C)nc(C2(C)CCCN2CCO)n1 (stereo unspecified)	-4.6%
CCc1ccc(C(=O)NC2CCN(c3ccn(C)n3)C2)o1 (stereo unspecified)	62.4%
O=C1CCCN1CCCC(=O)N1CCCCC1c1ccc(F)cc1 (stereo unspecified)	74.9%
COCCN1CCC2(CC1)CC1(CCN(S(C)(=O)=O)CC1)N(C)C2=O	40.8%
COC(=O)CCC(=O)N1CCC2(CN(Cc3ccccc3)C2)C1	5.56%
O=C([C@@H]1COC[C@H]2CN(C3CCCCC3)C[C@H]21)N1CCOCC1	7.7%
